Targets with a hit are over-represented here; the source holds about 7,900 in all. About 0.6% of all pairs of compound and target were hits. Values without a mark were called inactive.
What was measured:
Assay in all cases: log2 fold change, soluble protein after heating vs DMSO (PISA); higher = thermal stabilisation; K562 cells, 10 uM, 30 min; active = over 0.2 and 3.5 SD of the protein, either way, in both replicates (recomputed)
saracatinib = compound: CN1CCN(CCOc2cc(OC3CCOCC3)c3c(Nc4c(Cl)ccc5c4OCO5)ncnc3c2)CC1 [saracatinib]
How it was run: (§1)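 Aliquots of K562 cells (2×10^6 cells/mL) treated with 10 μM compound for 30 min were heated for 3 min over 48°C-58°C. After pooling and extraction in PBS with 0.5% NP-40 at 4°C, soluble protein from a 21,000xg, 90 min spin was quantified by TMTpro 16plex LC-MS/MS with channel sums equalised. Thermal stability is expressed against control samples, from duplicates, as a log2 fold change.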

sotrastaurin = compound: CN1CCN(c2nc(C3=C(c4c[nH]c5ccccc45)C(=O)NC3=O)c3ccccc3n2)CC1 [sotrastaurin]
How it was run: as §1

alvocidib = compound: CN1CC[C@H](c2c(O)cc(O)c3c(=O)cc(-c4ccccc4Cl)oc23)[C@H](O)C1 [alvocidib]
How it was run: as §1

Tubastatin A = compound: CN1CCc2c(c3ccccc3n2Cc2ccc(C(=O)NO)cc2)C1 [Tubastatin A]
How it was run: as §1

[1] = compound: CNC(=O)C1=CC=CC=C1NC2=NC(=NC=C2Cl)NC3=C(C=C(C=C3)N4CCOCC4)OC
How it was run: as §1

defactinib = compound: CNC(=O)c1ccc(Nc2ncc(C(F)(F)F)c(NCc3nccnc3N(C)S(C)(=O)=O)n2)cc1 [defactinib]
How it was run: as §1

rucaparib = compound: CNCc1ccc(-c2[nH]c3cc(F)cc4c3c2CCNC4=O)cc1 [rucaparib]
How it was run: as §1

[2] = compound: CNc1nc(-c2ccc3c(N)n[nH]c3c2)cc(N2C[C@@H](C(=O)NC3CCCCC3)CC[C@H]2C)n1
How it was run: as §1

encorafenib = compound: COC(=O)N[C@@H](C)CNc1nccc(-c2cn(C(C)C)nc2-c2cc(Cl)cc(NS(C)(=O)=O)c2F)n1 [encorafenib]
How it was run: as §1

[3] = compound: COC(=O)[C@H](CCSC)NC(=O)C1=C(C=C(C=C1)NC[C@H](CS)N)C2=CC=CC=C2
How it was run: as §1

Sequence of UniProt Q8IV08 (Q8IV08 whole entry, looked up): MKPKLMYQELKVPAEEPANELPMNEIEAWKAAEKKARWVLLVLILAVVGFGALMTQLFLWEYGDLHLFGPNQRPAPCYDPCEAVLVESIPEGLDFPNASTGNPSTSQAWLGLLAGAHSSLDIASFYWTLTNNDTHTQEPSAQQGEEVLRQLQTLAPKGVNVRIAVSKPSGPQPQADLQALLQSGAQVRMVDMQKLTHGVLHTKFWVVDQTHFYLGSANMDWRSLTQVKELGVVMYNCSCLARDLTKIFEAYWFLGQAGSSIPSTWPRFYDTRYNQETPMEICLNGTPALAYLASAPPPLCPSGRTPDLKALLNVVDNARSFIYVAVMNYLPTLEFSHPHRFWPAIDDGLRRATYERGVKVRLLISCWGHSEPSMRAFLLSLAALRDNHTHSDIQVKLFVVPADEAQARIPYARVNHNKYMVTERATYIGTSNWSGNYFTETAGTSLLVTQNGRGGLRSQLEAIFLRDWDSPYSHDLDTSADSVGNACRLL
Sequence of UniProt Q8WWY3 (Q8WWY3 whole entry, looked up): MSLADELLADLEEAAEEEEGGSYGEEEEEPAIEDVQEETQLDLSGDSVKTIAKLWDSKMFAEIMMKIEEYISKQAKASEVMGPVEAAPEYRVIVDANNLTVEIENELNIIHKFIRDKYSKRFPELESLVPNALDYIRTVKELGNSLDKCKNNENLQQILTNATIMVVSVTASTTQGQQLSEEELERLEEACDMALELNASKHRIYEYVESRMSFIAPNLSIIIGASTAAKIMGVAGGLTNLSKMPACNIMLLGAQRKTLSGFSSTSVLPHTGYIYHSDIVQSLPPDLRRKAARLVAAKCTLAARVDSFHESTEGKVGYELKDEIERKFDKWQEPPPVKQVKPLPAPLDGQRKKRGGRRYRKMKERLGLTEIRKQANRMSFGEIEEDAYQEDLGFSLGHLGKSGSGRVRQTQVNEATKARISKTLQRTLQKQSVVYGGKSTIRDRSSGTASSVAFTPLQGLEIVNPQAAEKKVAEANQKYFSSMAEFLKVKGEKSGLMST
Sequence of UniProt Q9Y3E5 (Q9Y3E5 whole entry, looked up): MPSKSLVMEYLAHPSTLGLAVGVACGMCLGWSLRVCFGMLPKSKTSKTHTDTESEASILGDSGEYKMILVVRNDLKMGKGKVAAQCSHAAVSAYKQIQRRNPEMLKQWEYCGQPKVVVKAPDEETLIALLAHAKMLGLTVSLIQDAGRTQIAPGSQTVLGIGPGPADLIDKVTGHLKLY
Sequence of UniProt P53350 (P53350 whole entry, looked up): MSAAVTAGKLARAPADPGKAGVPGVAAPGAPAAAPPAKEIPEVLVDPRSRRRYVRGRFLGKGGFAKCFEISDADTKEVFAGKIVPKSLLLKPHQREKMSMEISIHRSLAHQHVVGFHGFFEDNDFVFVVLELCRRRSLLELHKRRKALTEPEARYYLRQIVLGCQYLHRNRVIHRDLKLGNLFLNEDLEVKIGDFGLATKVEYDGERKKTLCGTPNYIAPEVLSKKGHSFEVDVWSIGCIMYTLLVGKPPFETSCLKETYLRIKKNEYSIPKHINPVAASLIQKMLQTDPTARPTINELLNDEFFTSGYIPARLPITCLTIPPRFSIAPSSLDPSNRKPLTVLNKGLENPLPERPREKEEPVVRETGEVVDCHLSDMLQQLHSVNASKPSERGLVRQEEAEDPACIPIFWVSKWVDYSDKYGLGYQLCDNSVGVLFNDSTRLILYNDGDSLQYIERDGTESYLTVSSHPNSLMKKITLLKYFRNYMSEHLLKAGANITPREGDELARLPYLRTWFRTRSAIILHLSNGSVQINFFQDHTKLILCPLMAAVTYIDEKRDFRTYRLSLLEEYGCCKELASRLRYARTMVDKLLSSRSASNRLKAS
Sequence of UniProt Q8WUM4 (Q8WUM4 whole entry, looked up): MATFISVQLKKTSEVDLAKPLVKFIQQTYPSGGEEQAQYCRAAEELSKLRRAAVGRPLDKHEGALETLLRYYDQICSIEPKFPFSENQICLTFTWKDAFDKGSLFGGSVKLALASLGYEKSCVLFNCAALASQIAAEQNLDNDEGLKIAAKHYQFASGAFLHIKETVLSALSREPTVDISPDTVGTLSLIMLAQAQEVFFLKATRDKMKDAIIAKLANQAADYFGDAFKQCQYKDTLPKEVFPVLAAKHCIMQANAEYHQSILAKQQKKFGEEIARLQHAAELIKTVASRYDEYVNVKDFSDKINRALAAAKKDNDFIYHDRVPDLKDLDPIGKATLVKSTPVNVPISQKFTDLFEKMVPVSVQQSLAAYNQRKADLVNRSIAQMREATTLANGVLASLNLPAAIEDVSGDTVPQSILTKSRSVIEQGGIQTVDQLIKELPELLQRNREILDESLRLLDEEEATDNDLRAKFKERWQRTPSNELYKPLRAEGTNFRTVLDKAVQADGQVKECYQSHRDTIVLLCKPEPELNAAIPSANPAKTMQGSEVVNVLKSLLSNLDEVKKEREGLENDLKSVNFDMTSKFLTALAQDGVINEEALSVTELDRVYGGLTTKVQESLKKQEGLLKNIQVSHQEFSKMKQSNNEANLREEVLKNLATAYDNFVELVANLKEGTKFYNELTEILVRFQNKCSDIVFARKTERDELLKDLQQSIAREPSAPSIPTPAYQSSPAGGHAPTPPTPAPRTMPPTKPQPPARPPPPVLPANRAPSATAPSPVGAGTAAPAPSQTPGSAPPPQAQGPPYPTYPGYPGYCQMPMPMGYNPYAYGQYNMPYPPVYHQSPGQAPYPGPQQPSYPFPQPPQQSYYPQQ
Sequence of UniProt P48426 (P48426 whole entry, looked up): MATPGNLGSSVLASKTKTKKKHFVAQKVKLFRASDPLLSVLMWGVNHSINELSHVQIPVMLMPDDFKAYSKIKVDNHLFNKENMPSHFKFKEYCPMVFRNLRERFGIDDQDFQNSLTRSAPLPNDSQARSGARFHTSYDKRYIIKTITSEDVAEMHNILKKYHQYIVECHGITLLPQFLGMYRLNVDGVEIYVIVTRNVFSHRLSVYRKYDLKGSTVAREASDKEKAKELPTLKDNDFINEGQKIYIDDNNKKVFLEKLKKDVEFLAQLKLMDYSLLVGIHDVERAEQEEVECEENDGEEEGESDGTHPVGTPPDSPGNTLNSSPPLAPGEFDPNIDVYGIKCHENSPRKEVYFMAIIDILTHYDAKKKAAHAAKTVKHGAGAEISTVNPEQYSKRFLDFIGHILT
Sequence of UniProt P54619 (P54619 whole entry, looked up): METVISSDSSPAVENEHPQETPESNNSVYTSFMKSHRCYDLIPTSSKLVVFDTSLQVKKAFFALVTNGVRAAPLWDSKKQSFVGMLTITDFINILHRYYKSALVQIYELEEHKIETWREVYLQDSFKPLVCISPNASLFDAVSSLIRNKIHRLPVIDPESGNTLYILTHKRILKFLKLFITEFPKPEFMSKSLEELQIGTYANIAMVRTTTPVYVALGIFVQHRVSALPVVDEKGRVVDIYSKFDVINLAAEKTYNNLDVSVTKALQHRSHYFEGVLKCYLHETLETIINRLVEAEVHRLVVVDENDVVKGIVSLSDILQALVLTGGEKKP
Sequence of UniProt Q00577 (Q00577 whole entry, looked up): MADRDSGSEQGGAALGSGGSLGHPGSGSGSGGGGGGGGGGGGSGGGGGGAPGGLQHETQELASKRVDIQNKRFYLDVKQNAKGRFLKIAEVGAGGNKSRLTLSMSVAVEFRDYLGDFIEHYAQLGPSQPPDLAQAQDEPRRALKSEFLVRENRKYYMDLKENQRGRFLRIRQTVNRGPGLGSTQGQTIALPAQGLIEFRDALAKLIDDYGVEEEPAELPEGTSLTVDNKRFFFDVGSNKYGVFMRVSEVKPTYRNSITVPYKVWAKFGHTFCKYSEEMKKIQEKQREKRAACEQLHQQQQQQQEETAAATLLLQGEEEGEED
Sequence of UniProt Q8N5Y8 (Q8N5Y8 whole entry, looked up): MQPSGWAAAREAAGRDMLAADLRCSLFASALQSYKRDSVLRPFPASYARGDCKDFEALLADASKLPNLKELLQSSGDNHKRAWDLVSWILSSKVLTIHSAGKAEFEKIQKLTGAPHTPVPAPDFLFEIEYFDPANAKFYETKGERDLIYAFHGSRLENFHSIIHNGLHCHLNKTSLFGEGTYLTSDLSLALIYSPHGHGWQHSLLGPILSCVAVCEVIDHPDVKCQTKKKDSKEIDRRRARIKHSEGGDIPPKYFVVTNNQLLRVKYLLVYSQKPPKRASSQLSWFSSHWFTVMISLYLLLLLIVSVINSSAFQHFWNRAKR
Sequence of UniProt P62195 (P62195 whole entry, looked up): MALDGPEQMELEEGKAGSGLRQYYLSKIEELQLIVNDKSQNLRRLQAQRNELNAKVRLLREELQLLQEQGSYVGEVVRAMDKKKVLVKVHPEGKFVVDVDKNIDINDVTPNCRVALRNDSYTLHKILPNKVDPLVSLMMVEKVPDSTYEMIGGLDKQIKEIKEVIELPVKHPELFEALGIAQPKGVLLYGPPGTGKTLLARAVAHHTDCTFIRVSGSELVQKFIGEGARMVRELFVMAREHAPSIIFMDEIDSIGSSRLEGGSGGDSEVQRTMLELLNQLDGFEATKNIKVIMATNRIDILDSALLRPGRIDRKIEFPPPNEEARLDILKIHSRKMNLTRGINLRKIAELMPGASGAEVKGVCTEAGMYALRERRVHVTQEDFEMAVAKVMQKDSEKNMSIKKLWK
Sequence of UniProt Q12974 (Q12974 whole entry, looked up): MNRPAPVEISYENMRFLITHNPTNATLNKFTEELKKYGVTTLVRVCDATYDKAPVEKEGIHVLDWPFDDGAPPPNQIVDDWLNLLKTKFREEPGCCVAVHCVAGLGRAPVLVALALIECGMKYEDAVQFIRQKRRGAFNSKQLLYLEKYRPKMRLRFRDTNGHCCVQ
Sequence of UniProt Q9Y5Y5 (Q9Y5Y5 whole entry, looked up): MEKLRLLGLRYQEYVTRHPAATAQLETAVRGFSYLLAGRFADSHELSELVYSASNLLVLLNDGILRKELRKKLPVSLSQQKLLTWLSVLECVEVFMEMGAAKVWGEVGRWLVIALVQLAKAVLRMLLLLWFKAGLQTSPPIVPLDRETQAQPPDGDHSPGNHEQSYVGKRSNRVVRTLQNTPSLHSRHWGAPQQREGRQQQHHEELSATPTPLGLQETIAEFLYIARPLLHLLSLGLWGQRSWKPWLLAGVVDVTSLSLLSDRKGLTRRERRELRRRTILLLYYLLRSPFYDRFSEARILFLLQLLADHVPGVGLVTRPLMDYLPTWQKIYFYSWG

| Target | log2 fold change (saracatinib) | log2 fold change (sotrastaurin) | log2 fold change (alvocidib) | log2 fold change (Tubastatin A) | log2 fold change [1] | log2 fold change (defactinib) | log2 fold change (rucaparib) | log2 fold change [2] | log2 fold change (encorafenib) | log2 fold change [3] |
| --- | --- | --- | --- | --- | --- | --- | --- | --- | --- | --- |
| PEX16 isoform 2 (UniProt Q9Y5Y5) | 0.038 | -0.02 | -0.141 | 0.021 | -0.053 | -0.106 | 0.042 | -0.04 | 0.001 | 0.05 |
| PPM1G (UniProt O15355) | -0.086 | -0.213 | -0.165 | 0.187 | 0.108 | -0.226 | -0.088 | -0.038 | 0.085 | -0.104 |
| PPIL2 (UniProt Q13356) | -0.02 | -0.096 | -0.093 | 0.069 | -0.023 | -0.194 | 0.073 | 0.067 | 0.047 | -0.065 |
| PPP2R5E (UniProt Q16537) | -0.077 | 0.012 | -0.069 | 0.005 | 0.083 | -0.025 | -0.008 | 0.074 | 0.021 | -0.017 |
| PDCD6IP (UniProt Q8WUM4) | -0.11 | -0.227 | -0.132 | 0.048 | 0.034 | -0.141 | 0.119 | 0.055 | 0.138 | -0.048 |
| PSMC5 (UniProt P62195) | -0.041 | -0.004 | 0.065 | -0.013 | -0.028 | 0.066 | 0.025 | 0.065 | 0.02 | 0.009 |
| PTP4A2 (UniProt Q12974) | -0.038 | 0.107 | -0.332 (active) | 0.057 | -0.1 | -0.213 | -0.143 | -0.066 | 0.008 | 0.117 |
| PIGT (UniProt Q969N2) | -0.024 | -0.023 | -0.021 | -0.052 | 0.029 | 0.012 | -0.002 | 0.013 | 0.048 | -0.015 |
| PLD3 (UniProt Q8IV08) | 0.034 | 0.013 | -0.024 | 0.004 | 0.016 | -0.005 | -0.094 | -0.037 | 0.007 | 0.009 |
| PTRH2 (UniProt Q9Y3E5) | -0.008 | 0.027 | -0.09 | -0.052 | 0.148 | -0.009 | -0.002 | -0.051 | 0.017 | 0 |
| PRKACA (UniProt P17612) | 0.002 | -0.117 | -0.012 | 0.054 | -0.104 | -0.015 | 0.061 | 0.077 | 0.01 | 0.072 |
| PRKAG1 isoform 3 (UniProt P54619) | -0.016 | 0.04 | -0.062 | 0.01 | -0.184 | -0.081 | -0.005 | -0.026 | 0.026 | -0.014 |
| PARP16 isoform 3 (UniProt Q8N5Y8) | 0.175 | -0.038 | -0.054 | 0.005 | -0.009 | 0.046 | 0.198 | -0.042 | -0.087 | -0.005 |
| PPIL4 (UniProt Q8WUA2) | -0.012 | -0.072 | -0.071 | -0.005 | -0.123 | -0.108 | 0.07 | 0.024 | 0.086 | -0.031 |
| PLBD2 (UniProt Q8NHP8) | 0.033 | 0.031 | 0.006 | 0.01 | 0.029 | -0.025 | -0.115 | -0.008 | 0.005 | 0.038 |
| PTGFRN (UniProt Q9P2B2) | 0.029 | 0.082 | -0.029 | 0 | -0.092 | -0.049 | -0.024 | 0.056 | -0.004 | 0.053 |
| PI4K2B (UniProt Q8TCG2) | -0.067 | 0.04 | -0.05 | 0.028 | -0.016 | 0.003 | 0.097 | -0.096 | -0.148 | -0.099 |
| PRKCA (UniProt P17252) | -0.174 | -0.502 (active) | -0.017 | 0.018 | 0.026 | -0.006 | 0.039 | 0.308 | -0.038 | 0.005 |
| PCBP2 (UniProt F8VRH0) | 0.255 | -0.319 | 0.106 | 0.155 | 0.105 | 0.009 | 0.066 | -0.014 | 0.014 | 0.066 |
| PRPF31 (UniProt Q8WWY3) | -0.093 | -0.15 | -0.193 | 0.144 | -0.033 | -0.456 (active) | -0.068 | 0.033 | 0.011 | -0.037 |
| PECAM1 (UniProt P16284) | 0.062 | 0.062 | 0.005 | 0.096 | -0.076 | 0 | 0 | 0.003 | -0.092 | -0.007 |
| PPP4R3B (UniProt Q5MIZ7) | -0.008 | -0.05 | -0.11 | 0.022 | 0.057 | -0.023 | -0.065 | -0.033 | 0.014 | 0.003 |
| PCYT1A (UniProt P49585) | -0.014 | -0.105 | -0.254 | 0.013 | 0.032 | -0.186 | -0.127 | -0.097 | -0.001 | -0.02 |
| PLCB3 (UniProt Q01970) | -0.044 | -0.039 | -0.02 | -0.027 | 0.023 | -0.074 | -0.015 | -0.045 | 0.004 | -0.083 |
| PURA (UniProt Q00577) | 0.061 | 0.063 | 0.321 | 0.001 | 0.059 | 0.347 | 0.309 | 0.076 | 0.086 | 0.04 |
| POLR2D (UniProt O15514) | 0.064 | 0.015 | 0.22 | -0.064 | -0.114 | 0.165 | 0.056 | 0.026 | 0.003 | -0.038 |
| PARL (UniProt Q9H300) | 0.056 | 0.019 | 0.026 | -0.053 | 0.025 | -0.011 | -0.005 | -0.052 | 0.029 | 0.015 |
| PARG (UniProt Q86W56) | 0.003 | -0.102 | -0.19 | 0.051 | -0.113 | -0.068 | 0.044 | 0.115 | 0.034 | -0.025 |
| PLK1 (UniProt P53350) | 0.034 | -0.223 | 0.14 | -0.058 | -2.06 (active) | -0.165 | 0.052 | -0.008 | 0.058 | -0.013 |
| PIP4K2A (UniProt P48426) | 0.048 | 0.011 | 0.131 | -0.001 | 0.084 | 0.166 | 0.013 | -0.132 | 0.1 | -0.056 |

— the supplement of paper PMC10849652
